Results: PubChem BioAssay AID488840 (Broad Institute, 2010)
Among all 1,400 compounds or so, about 45 (3%) were called active.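 Rule for the calls: active = half-maximal dose of signal decrease from fit no higher than ten times the top valid tested dose; inconclusive = fit invalid, or curve flat with 30 to 70% inhibition; inactive = the rest.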 A selection follows. Measured potencies and affinities stand elsewhere.

These molecules were tested against Lysine-specific demethylase 4A (Homo sapiens) (UniProt O75164) (assay: inhibition of JMJD2A H3K9me3 demethylation – biochemical, DELFIA europium, cherry-picked samples, selectivity assay for GASC-1 inhibitor project, dose response (AID 488840;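 note: europium signal reports the dimethyl H3K9 product detected by antibody so inhibitors lower it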)). Details: GST-JMJD2A(1-420) H3K9me3 demethylation; series mostly up to 6 µM.
Lysine-specific demethylase 4A (Homo sapiens), sequence (O75164 whole entry, looked up): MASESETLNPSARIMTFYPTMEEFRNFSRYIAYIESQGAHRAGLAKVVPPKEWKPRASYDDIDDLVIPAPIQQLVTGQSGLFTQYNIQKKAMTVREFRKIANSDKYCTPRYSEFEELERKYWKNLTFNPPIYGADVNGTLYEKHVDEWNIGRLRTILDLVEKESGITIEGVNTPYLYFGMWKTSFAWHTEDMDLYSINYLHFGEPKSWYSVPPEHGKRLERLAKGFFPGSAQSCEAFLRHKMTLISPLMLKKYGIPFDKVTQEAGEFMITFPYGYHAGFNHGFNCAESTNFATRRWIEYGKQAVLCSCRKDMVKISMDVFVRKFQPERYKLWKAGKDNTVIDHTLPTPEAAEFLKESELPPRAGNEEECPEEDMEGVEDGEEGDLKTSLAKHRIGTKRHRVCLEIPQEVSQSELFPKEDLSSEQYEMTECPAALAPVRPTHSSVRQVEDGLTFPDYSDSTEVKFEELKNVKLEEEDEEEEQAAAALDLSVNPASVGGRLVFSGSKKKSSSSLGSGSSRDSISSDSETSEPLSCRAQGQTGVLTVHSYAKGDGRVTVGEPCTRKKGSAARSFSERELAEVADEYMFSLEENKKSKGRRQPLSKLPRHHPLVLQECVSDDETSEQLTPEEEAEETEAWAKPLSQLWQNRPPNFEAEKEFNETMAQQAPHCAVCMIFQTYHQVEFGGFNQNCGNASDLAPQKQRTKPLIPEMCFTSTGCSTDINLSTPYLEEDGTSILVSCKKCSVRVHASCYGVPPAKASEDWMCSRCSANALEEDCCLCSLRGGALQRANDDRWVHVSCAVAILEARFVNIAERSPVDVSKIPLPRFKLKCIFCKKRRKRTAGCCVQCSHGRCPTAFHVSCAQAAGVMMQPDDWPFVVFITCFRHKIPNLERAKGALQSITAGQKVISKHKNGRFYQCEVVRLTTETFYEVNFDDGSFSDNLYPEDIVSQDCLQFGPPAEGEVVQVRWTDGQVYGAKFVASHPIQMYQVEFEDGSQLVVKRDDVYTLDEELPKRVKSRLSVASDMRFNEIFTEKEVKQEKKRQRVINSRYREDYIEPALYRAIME

outcome, inactive:
CC1=NN(C(=O)Cc2ccccc2)C(O)(c2cccnc2)C1 (stereo unspecified)
C#CCOCCOCCOCCNc1nc(N2CCN(C(=O)[C@H](CCCCN)n3cc(CN)nn3)CC2)nc(N2CCN(C(=O)[C@H](CCC(=O)O)n3cc([C@@H](N)CCSC)nn3)CC2)n1
CCN(CC)C(=O)[C@H]1CC(CC(=O)NC/C=C(\C)CCC=C(C)C)C(=O)N2CCc3c([nH]c4ccccc34)[C@]12C (stereo partly specified)
Cc1ccc(/C(N)=N/OC(=O)CCC2CCCCC2)cc1
O=c1cc(N2CCc3ccccc32)[nH]c(=O)n1-c1ccccc1
CCc1ncc(C)[nH]1
Cc1noc(C)c1COc1ccc(C(=O)NCC2CCCO2)cc1 (stereo unspecified)
O=c1cc(-c2ccc(O)c(O)c2)oc2c(C3O[C@H](CO)[C@@H](O)[C@H](O)[C@H]3O)c(O)cc(O)c12 (stereo partly specified)
CCC(C)NC(=S)N1CCN(C)CC1 (stereo unspecified)
COc1cccc(NC(=O)N2CCN(c3cccc(C)c3)C(C)C2)c1 (stereo unspecified)
COC(=O)[C@]1(Cc2ccccc2)N[C@H](CN(C)C(=O)Nc2ccccc2)[C@@H]2C(=O)N(C)C(=O)[C@@H]21
O=C(NCc1nnc(SCC(=O)N2CCCC2)o1)c1ccccc1F
CCC(=O)Nc1ccccc1Nc1cc(C#N)c(C#N)cc1[N+](=O)[O-]
O=[N+]([O-])c1ccccc1N/N=C\c1ccccc1Cl
Cc1ccc(Nc2nnc(SCC(=O)N(C)C3CCS(=O)(=O)C3)s2)cc1 (stereo unspecified)
CCO[C@@H]1OC(C(=O)NC2CC2)=C[C@H](c2c[nH]c3ccccc23)[C@H]1CCCO
Cc1occc1-c1nnc(SCC(=O)c2cc3ccccc3oc2=O)o1
O=C(NCCCn1ccnc1)c1cc2c(ccc3ccccc32)o1
COc1ccccc1NC(=O)c1cccs1
COc1ccccc1NC(=O)COC(=O)/C=C/c1cccs1
Cc1ccc(C(=O)NCCCCNC(=O)c2ccc(C)o2)o1
COC(=O)C1=C(C)OC(N)=C(C#N)C1c1cc2cccc(C)c2nc1Cl (stereo unspecified)
CC(C)=CC(=O)O[C@@H]1Cc2c(ccc3ccc(=O)oc23)OC1(C)C
c1ccc2c(c1)ccc1nnc(-c3ccc4c(c3)OCO4)n12
CS(=O)(=O)N(CC(=O)N1CCCCCC1)c1ccccc1
C[C@H](CO)N1C[C@H](C)[C@@H](CN(C)Cc2ccncc2)Oc2c(NC(=O)Cc3ccccc3)cccc2C1=O
O=C(Nc1cccnc1)c1ccc2c(c1)C(=O)N(Cc1cccnc1)C2=O
CCOC(=O)CSc1nc2sc(C)c(C)c2c(=O)[nH]1
Cn1c(=O)c(-c2ccccc2)nn2c3ccccc3nc12
Cc1ccc(Nc2c(-c3ccccn3)nc3cc(C)ccn23)cc1
c1ccc(-c2nc(-c3ccco3)cs2)nc1
Clc1ccccc1Cn1nnc2c(NCCN3CCOCC3)ncnc21
Cc1ccc(NC(=O)c2cccc3c2C(=O)N(C2CCCCC2)C3)c(C)c1
Cc1ccc(S(=O)(=O)Nc2ccc3c(c2)C(=O)N([C@H](C)CO)C[C@H](C)[C@@H](CN(C)Cc2ccc(-c4ccccc4)cc2)O3)cc1
Cc1nn(C)c(N)c1C(O)(c1nccn1C)C(F)(F)F (stereo unspecified)
O=C(NCC(c1ccco1)N1CCCCC1)c1ccc(OCc2ccccc2)cc1 (stereo unspecified)
CCOC(=O)Cc1csc(NC(=O)COc2cccc(C)c2)n1
Cc1ccccc1-n1nc(C)c2cc(C(=O)N3CCN(S(=O)(=O)c4ccc(F)cc4)CC3)sc21
Cc1cccc(-c2noc(CCC(=O)NC3CCCC3)n2)c1
COc1ccc(CN2CCCCC2C)c(C)c1C (stereo unspecified)
CC(C)CCN(C(=O)C1=COCCO1)c1c(N)n(Cc2ccccc2)c(=O)[nH]c1=O
Cn1c(=O)[nH]c(=O)c2c1nc(NCCCO)n2Cc1ccc(F)cc1
COC(=O)COc1ccc(Oc2cc(C)nc(SC)n2)nn1
Cc1ccc2c(c1)N(CC(=O)NCC1CCCO1)C(=O)C(C(C)C)O2 (stereo unspecified)
C=CCn1c(N)c(-c2nc3ccccc3n2C)sc1=S
COc1ccc(C(=O)N2CCCC(c3nc(-c4ccc(OC)c(OC)c4)no3)C2)c(OC)c1 (stereo unspecified)
O=C(NCCCN1CCOCC1)c1cccc(S(=O)(=O)N2CCc3ccccc3C2)c1
O=C(Nc1cc(S(=O)(=O)N2CCOCC2)ccc1N1CCCC1)c1ccc(F)cc1
O=C(COC(=O)c1cccc(S(=O)(=O)NCc2ccccc2)c1)Nc1ccccc1OC(F)F
c1coc(CSCc2cn3cccnc3n2)c1
COC(=O)[C@]1(C)N[C@H](CN(C)C(=O)Nc2ccc(F)cc2)[C@@H]2C(=O)N(C)C(=O)[C@@H]21
Cc1cccc(NC(=O)C2CCCN(S(=O)(=O)c3c(C)nn(C)c3C)C2)n1 (stereo unspecified)
CN(C(=O)c1ccc(Cl)c([N+](=O)[O-])c1)C1(C)CCS(=O)(=O)C1 (stereo unspecified)
O=C1NC(=S)N/C1=C/c1cc2c(cc1[N+](=O)[O-])OCO2
N#CC1(NC(=O)Cn2ncc(Cl)c(Cl)c2=O)CCCCC1
CCOC(=O)C1=C(C)N(C)C(C)=C(C(=O)OCC)C1c1cccnc1
COc1cccc(CNC(=O)c2cc3c(cc2Cl)N2CCCCCC2=NS3(=O)=O)c1
C#CCOCCOCCOCCNc1nc(N2CCN(C(=O)CCCCCCCCCCNC(=O)[C@H](CCCCN)n3cc(CCO)nn3)CC2)nc(N2CCN(C(=O)CCCCCCCCCCNC(=O)[C@H](CCCCN)n3cc(C[C@@H](C)CC)nn3)CC2)n1
C#CCOCCOCCOCCNc1nc(N2CCN(C(=O)CCCCCCCCCCNC(=O)[C@H]([C@@H](C)CC)n3cc(CCCCN=C(N)N)nn3)CC2)nc(N2CCN(C(=O)CCCCCCCCCCNC(=O)[C@H](CCCCN)n3cc(C)nn3)CC2)n1
O=C1C=C(NCc2ccc3c(c2)OCO3)CC(c2ccccc2)C1 (stereo unspecified)
Cc1cc(C(F)(F)F)nn1C(=O)c1cccnc1Cl
O=C(NCCCNCCCNC(=O)c1ccc(/C=N/O)nc1)c1ccc(/C=N/O)nc1
COC(=O)CSC1=C(C#N)C(c2ccsc2)CC(=O)N1 (stereo unspecified)
COc1ccc(N2C(=O)CSC23CCCCC3)cc1
Cc1cccnc1Nc1nc(-c2ccc(O)cc2)cs1
COc1ccc(/C=C(/C(=O)NCc2ccccc2)c2ccccc2)cc1
Cc1cccc(NC(=S)N2CCN(Cc3ccc4c(c3)OCO4)CC2)c1C
CC1(C)[N+]([O-])=C2C(=[N+]([O-])C1(C)C)c1ccccc1/C2=N\O
O=C1NCCN1CCNS(=O)(=O)c1ccccc1[N+](=O)[O-]
Cc1ccc(NC(=O)COC(=O)c2ccco2)cc1S(=O)(=O)N1CCOCC1
Cc1ccc(/C=N/NC(=O)c2ccc(C(=O)N/N=C/c3ccc(C)s3)o2)s1
CC(C)C[C@@H]1CN=C(N)N1C[C@@H]1CCCN1C[C@H](C)N1C[C@@H](Cc2ccccc2)N(CCc2ccc(Cl)c(Cl)c2)C1=N
Cc1ccc(S(=O)(=O)N2CCOCC2)cc1C(=O)NNC(=O)c1ccoc1C
COCCCNC(=O)CC1C[C@H](C(=O)N2CCOCC2)[C@@]2(C)c3[nH]c4ccccc4c3CCN2C1=O (stereo partly specified)
Cc1noc(C)c1CCC(=O)N1CCCC(CCC(=O)NCc2ccccc2F)C1 (stereo unspecified)
COCCn1c(N)c(C(=O)NCC2CCCO2)c2nc3ccccc3nc21 (stereo unspecified)
Cn1c(=O)c2c(nc(NC3CCCCC3)n2Cc2ccccc2)n(C)c1=O
CC(=O)C[C@@H](O)CC(=O)[C@@H]1OC(=O)[C@@H](C)C/C=C\Cc2ccccc21
CCN1C(=O)C(CC(=O)Nc2ccc(OC)cc2)N(CCc2ccccc2F)C1=S (stereo unspecified)
COC(=O)C1CC(O)CN1C(=O)NC1CCCCC1 (stereo unspecified)
CCCCn1c(=O)[nH]c(=O)c2c1nc(-c1cc(Cl)c(OC)c(OC)c1)n2C
CNc1nc2c(c(=O)[nH]c(=O)n2C)n1CCCc1ccccc1
COc1ccc(/C=N/NS(=O)(=O)c2ccc(NC(C)=O)cc2)cc1
N/C(=N\S(=O)(=O)c1cc(C(F)(F)F)cc(C(F)(F)F)c1)c1ccccc1
C[C@@H]1CN([C@@H](C)CO)C(=O)c2cc(NC(=O)Nc3ccc4c(c3)OCO4)ccc2O[C@H]1CN(C)S(=O)(=O)c1ccc(F)cc1
COC(=O)c1ccc(CSc2nc3sc(C(=O)O)c(C)c3c(=O)[nH]2)cc1
CC1CCN(C(=S)NC(=O)c2cccc([N+](=O)[O-])c2)CC1
COc1ccccc1CNC(=O)COc1ccc(S(=O)(=O)N2CCOCC2)cc1C
O=C(NC1CC2CCC1C2)C1COc2ccccc2O1 (stereo unspecified)
O=C(CN1C(=O)c2ccccc2C1=O)NCC1COc2ccccc2O1 (stereo unspecified)
COc1ccccc1/C=C1\SC(=S)N(CCC(=O)NNC(=O)c2ccccc2OC)C1=O
CNC[C@@H]1Oc2c(NC(=O)Nc3ccccc3)cccc2C(=O)N([C@@H](C)CO)C[C@H]1C
N#Cc1cc(-c2ccccc2)nnc1Sc1ccccc1
COc1ccc(OCC(=O)N2CCC3(CC2)CC(=O)c2ccccc2O3)cc1
Cc1ccc(S(=O)(=O)N2[C@@H](c3ccc(Br)cc3)C(C(=O)O)=CC[C@H]2c2cccc(Cl)c2)cc1
CCc1ccc([C@@H]2CC=C(C(=O)O)[C@H](c3ccc(Br)cc3)N2S(=O)(=O)c2ccc(C)cc2)cc1
